From PubChem BioAssay (Tox21)
Results filed as inconclusive are left out. A number with no mark means an inactive call. Activity calls are given as the source filed them. Calls come from the whole dose curve.

target: Beta-2 adrenergic receptor (Homo sapiens) (UniProt P07550); assay: Adrenergic beta2 receptor (ADRB2) small molecule antagonists, cell-based qHTS assay (AID 1963592); settings: CHO-ADRB2 cells, isoproterenol-stimulated cAMP HTRF ratio, 0.5 h; series mostly up to 92.4 µM; activity change, negative = inhibition: at the top concentration; note: nearly all actives have a fitted effect of over 50% in size
Sequence (P07550 whole entry, looked up): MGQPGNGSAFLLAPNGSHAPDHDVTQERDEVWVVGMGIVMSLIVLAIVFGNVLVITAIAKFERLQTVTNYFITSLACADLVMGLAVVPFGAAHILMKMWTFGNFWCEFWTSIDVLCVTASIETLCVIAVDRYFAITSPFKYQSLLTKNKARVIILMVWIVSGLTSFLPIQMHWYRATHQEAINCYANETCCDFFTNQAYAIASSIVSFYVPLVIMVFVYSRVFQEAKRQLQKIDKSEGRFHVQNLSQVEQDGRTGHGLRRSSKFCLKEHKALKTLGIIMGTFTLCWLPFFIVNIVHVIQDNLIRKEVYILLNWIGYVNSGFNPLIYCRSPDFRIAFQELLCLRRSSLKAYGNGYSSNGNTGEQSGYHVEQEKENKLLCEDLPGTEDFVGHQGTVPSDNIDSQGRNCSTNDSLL
From the text: U.S. Tox21 Program National Center for Advancing Translational Sciences [NCATS] Division of Preclinical Innovation [DPI] U.S. Environmental Protection Agency [EPA] National Institutes of Environmental Health Sciences [NIEHS] National Toxicology Program [NTP] U.S. Food and Drug Administration [FDA] Tox21 Assay Overview: Beta adrenergic receptors (Beta-ARs) belong to the G-protein coupled receptor (GPCR) superfamily, includes three subtypes - beta1, beta2, and beta3. Beta1-AR is the predominant receptor subtype expressed in the heart, and beta2-AR is expressed in the kidney, lung, blood vessel and in the heart, and beta3 is found in the adipocytes. Beta1 and 2 ARs couple to Gs protein and elevate cyclic adenosine mono phosphate (cAMP), which activates protein kinase A and leads to the downstream signaling responsible for the physiological actions. Beta-AR agonists or antagonists are the most prescribed therapeutic agents for heart failure and asthma, and these were one of the first target receptors for the rational drug design. Tox21 10K compound library was screened using the cAMP-Gs dynamic assay (Cisbio Bioassays, Shelton, CT) to identify agonists/antagonists of the Gs-coupled human adrenergic, beta2 receptor (ADRB2) in the CHO-ADRB2 cell line (Codex BioSolutions, Inc. Gaithersburg, MD), which stably over-expresses ADRB2. The principle of cAMP-Gs dynamic assay is based on HTRF technology, which facilitates the fluorescence resonance energy transfer (FRET) between donor Europium cryptate and acceptor d2-labeled cAMP. The cAMP generated within cells competes with the red acceptor, d2-labled cAMP, for binding to the monoclonal anti-cAMP-cryptate (Europium donor). An increase in intracellular cAMP leads to the disruption of FRET signal, and the signal is inversely proportional to the cAMP concentration. Propranolol HCl (Sigma-Aldrich, St. Louis, MO) was used as a positive control in the screening.
Tox21 Assay Protocol Summary: CHO-ADRB2 cells were dispensed at 1,000/well in 4uL assay medium into white/solid 1536-well plates (Greiner Bio-One North America Inc., Monroe, NC) using a Multidrop Combi dispenser (ThermoFisher Scientific, Waltham, MA). The assay plates were incubated at 37C and 5% CO2 for an overnight (18-20hr). Then positive control and test compounds dissolved in DMSO were transferred to the assay plates at 23nL using a Pintool station (Wako, San Diego, CA). Following the compound and positive control transfer, 1uL agonist-stimulation mix containing 1nM Isoproterenol HCl, 100uM IBMX and 25uM Ro-20-1724 was added to each well of the assay plates using BioRAPTR Flying Reagent Dispenser (FRD, Beckman Coulter, Brea, CA). The assay plates were incubated at room temperature for 0.5hr. Then 2.5ul each d2-labled cAMP and anti-cAMP-cryptate solutions were added separately to each well of the assay plates using an FRD and the assay plates were incubated at room temperature for 1hr. The fluorescence signal was measured at two different wavelengths (665nm and 615nm) using an Envision plate reader (Perkin Elmer, Shelton, CT). Data were expressed as the ratio of 665 nm/615 nm.
% is set by controls: 0 for no effect and ±100 for the full control effect; potency is the fitted concentration of half-maximal effect.

SMILES	activity change, negative = inhibition	Potency
CCCCC(=O)OCC(=O)[C@H]1[C@H](C)C[C@H]2[C@@H]3C[C@H](F)C4=CC(=O)C=C[C@]4(C)[C@@]3(F)[C@@H](O)C[C@@]21C	1.79% [at 42.5 µM]	–
O=C(O)C1CCC1	5.23% [at 42.5 µM]	–
CC(=O)NCCCCCC(=O)O	-8.13% [at 42.5 µM]	–
CC(C)Cc1nccs1	1.77%	–
CCCCCCCCCCCCCCCCCC(=O)OCCCCCCCCCCCCCC(C)C	0.564%	–
CCCC(=O)O[C@]1(C(=O)CC)CC[C@H]2[C@@H]3CCC4=CC(=O)CC[C@]4(C)[C@H]3[C@@H](O)C[C@@]21C	-15.4% [at 42.5 µM]	–
O=C1CCC(C2CCCCC2)CC1	9.12%	–
COC(=O)NN	5.88%	–
COC(C)OC	-16.1%	–
C/C=C/C(=O)OCC(C)C	1.59%	–
CN(C)c1ccc(CCO)cc1	-3.16%	–
Cc1ccc2c(Cl)cc(Cl)c(O)c2n1	1.69% [at 42.5 µM]	–
CC(C)c1cc(C(C)C)cc(C(C)C)c1	9.34%	–
CC(C)C(=O)OCc1cccc(OC(=O)[C@@H]2N3C(=O)[C@@H](NC(=O)Cc4ccccc4)[C@H]3SC2(C)C)c1	-24% [at 42.5 µM]	–
C#CC(C)N(C)C(=O)Nc1ccc(Cl)cc1 (stereo not given)	-6%	–
CC(C)(c1cc(Br)c(OCCO)c(Br)c1)c1cc(Br)c(OCCO)c(Br)c1	-0.0621%	–
Nc1nc2c(ncn2COC(CO)CO)c(=O)[nH]1	7.36% [at 42.5 µM]	–
CC(C)C[C@H](NC(=O)[C@H](CCc1ccccc1)NC(=O)CN1CCOCC1)C(=O)N[C@@H](Cc1ccccc1)C(=O)N[C@@H](CC(C)C)C(=O)[C@@]1(C)CO1	-13.2% [at 42.5 µM]	–
Cc1c(C)c2c(c(C)c1O)CC[C@@](C)(CCC[C@H](C)CCC[C@H](C)CCCC(C)C)O2	0.654%	–
CCOC(=O)OC(C)OC1=C(C(=O)Nc2ccccn2)N(C)S(=O)(=O)c2ccccc21 (stereo not given)	0.136% [at 42.5 µM]	–

SMILES	activity change, negative = inhibition	Potency
COCCOC(=O)C1=C(C)NC(C)=C(C(=O)OC(C)C)C1c1cccc([N+](=O)[O-])c1 (stereo not given)	-12.7% [at 42.5 µM]	–
O=C(Oc1ccccc1C(=O)O)c1ccccc1O	-5.31% [at 42.5 µM]	–
Fc1ccc([C@@H]2CCNC[C@H]2COc2ccc3c(c2)OCO3)cc1	-15% [at 42.5 µM]	–
OC(CCN1CCCC1)(c1ccccc1)C1CCCCC1 (stereo not given)	-13.2% [at 42.5 µM]	–
N[C@@H](COP(=O)(O)O)C(=O)O	3.41% [at 19 µM]	–
CCCSS/C(CCO)=C(\C)N(C=O)Cc1cnc(C)nc1N	6.82% [at 42.5 µM]	–
CCOC(=O)C1CC(=O)C(=C(O)C2CC2)C(=O)C1 (stereo not given)	-1.52%	–
N#C[C@@H]1CC(F)(F)CN1C(=O)CNC1CC2CCC(C1)N2c1ncccn1 (stereo not given in full)	-9.74%	–
CCOC(=O)COc1cc(-n2ncc(C(F)(F)F)c(C)c2=O)c(F)cc1Cl	-2.1%	–
CCCCNc1c(C(=O)OCC)c(C)nc2c1cnn2CC	6.03% [at 42.5 µM]	–
CCc1cccc(CC)c1	6%	–
Cc1c(C(=O)NCCO)[n+](=O)c2ccccc2n1[O-]	-7.95% [at 42.5 µM]	–
CC1=C(/C=C/C(C)=C/C=C/C(C)=C\C(=O)O)C(C)(C)CCC1	-0.0528%	–
Cc1cc(O)ccc1N	-13%	–
COc1c(C)c2c(c(O)c1C/C=C(\C)CCC(=O)O)C(=O)OC2	7.42% [at 42.5 µM]	–
O=C(NCCc1c[nH]c2ccccc12)c1cccnc1	-0.807% [at 42.5 µM]	–
CCCCCN=C(N)N/N=C/c1c[nH]c2ccc(OC)cc12	–	26.6 µM (active)
OCC(O)[C@@H](O)[C@H](O)[C@H](O)CO[C@H]1O[C@H](CO)[C@@H](O)[C@H](O)[C@H]1O (stereo not given in full)	-4.38%	–
CCCn1cnc2c1c(=O)n(CCCCC(C)=O)c(=O)n2C	6.77% [at 42.5 µM]	–
CC(C)C[C@@H]1[C@H](c2ccccc2)OC(=O)N1CCCN1CCCCCC1	0% [at 42.5 µM]	–
